Out of some 5,500 compounds screened, about 2,000 (36%) were called active. Another 18% or so got no clear call; they are omitted. Cut-off read from the data, not from the text of the source: active = normalized growth mostly below about 0.91 (no sharp cut-off); inconclusive = no clear call, values can overlap the other calls; inactive = mostly above about 0.92. The list shows a part of the results.
Test: chemical genetic growth profiling, strain panel (AID 1159580);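 note: tested at 20 µM; growth read once vehicle control cultures reached saturation at 30 °C; 1 = growth at the plate median or of vehicle wells; lower values mean less growth of the strain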
Settings: S. cerevisiae deletion strains, growth OD

Measured: normalized growth

Oc1ccc([C@H]2Oc3cc(O)cc(O)c3C[C@H]2O)cc1
inactive: locus YAL021C, strain ccr4, active compounds read low 0.995 | locus YAL026C, strain drs2, active compounds read low 0.991 | locus YAL030W, strain snc1, active compounds read low 0.988 | locus YBL061C, strain skt5, active compounds read low 0.98 | locus YBR009C, strain hhf1, active compounds read low 1.02 | locus YBR023C, strain chs3, active compounds read low 0.99 | locus YBR171W, strain sec66, active compounds read low 0.969 | locus YBR231C, strain swc5, active compounds read low 0.94 | locus YBR279W, strain paf1, active compounds read low 0.999 | locus YCL011C, strain gbp2, active compounds read low 1.01 | locus YCL016C, strain dcc1, active compounds read low 1.01 | locus YCL069W, strain vba3, active compounds read low 0.981 | locus YCR088W, strain abp1, active compounds read low 0.987 | locus YDL005C, strain med2, active compounds read low 0.988 | locus YDL040C, strain nat1, active compounds read low 0.983 | locus YDR001C, strain nth1, active compounds read low 0.987 | locus YDR069C, strain doa4, active compounds read low 0.952 | locus YDR137W, strain rgp1, active compounds read low 0.996 | locus YDR159W, strain sac3, active compounds read low 0.939 | locus YDR195W, strain ref2 0.933 | locus YDR297W, strain sur2, active compounds read low 0.984 | locus YDR334W, strain swr1, active compounds read low 0.976 | locus YDR335W, strain msn5, active compounds read low 0.995 | locus YDR392W, strain spt3, active compounds read low 0.929 | locus YEL003W, strain gim4, active compounds read low 0.97 | locus YEL037C, strain rad23, active compounds read low 0.982 | locus YEL061C, strain CIN8 (second series), active compounds read low 0.979 | locus YER015W, strain faa2, active compounds read low 0.998 | locus YER016W, strain bim1, active compounds read low 0.991 | locus YER111C, strain swi4, active compounds read low 0.967 | locus YER155C, strain BEM2 (second series), active compounds read low 0.948 | locus YFR010W, strain ubp6, active compounds read low 0.971 | locus YGL167C, strain pmr1, active compounds read low 0.986 | locus YGL173C, strain kem1, active compounds read low 0.977 | locus YGL227W, strain vid30, active compounds read low 0.987 | locus YGL240W, strain doc1, active compounds read low 0.969 | locus YGL253W, strain hxk2, active compounds read low 0.956 | locus YHR013C, strain ard1, active compounds read low 1.01 | locus YHR027C, strain rpn1, active compounds read low 0.979 | locus YHR030C, strain SLT2, active compounds read low 0.983 | locus YHR079C, strain IRE1, active compounds read low 0.981 | locus YHR142W, strain chs7, active compounds read low 0.993 | locus YJL092W, strain hpr5, active compounds read low 0.983 | locus YJL095W, strain BCK1 (second series), active compounds read low 0.977 | locus YJL095W, strain BCK1, active compounds read low 0.97 | locus YJL115W, strain asf1, active compounds read low 0.976 | locus YJL129C, strain trk1, active compounds read low 0.978 | locus YJL154C, strain vps35, active compounds read low 0.984 | locus YJL164C, strain tpk1, active compounds read low 1 | locus YJL166W, strain qcr8, active compounds read low 0.998 | locus YJR066W, strain TOR1, active compounds read low 0.947 | locus YKL160W, strain elf1, active compounds read low 1.02 | locus YKR026C, strain gcn3, active compounds read low 0.968 | locus YKR091W, strain srl3, active compounds read low 0.992 | locus YLL001W, strain dnm1, active compounds read low 0.956 | locus YLL026W, active compounds read low 0.993 | locus YLL041C, strain sdh2, active compounds read low 0.983 | locus YLR027C, strain aat2, active compounds read low 0.976 | locus YLR113W, strain HOG1, active compounds read low 0.977 | locus YLR221C, strain rsa3, active compounds read low 0.964 | locus YLR258W, strain gsy2, active compounds read low 0.999 | locus YLR262C, strain YPT6 (second series), active compounds read low 1 | locus YLR320W, strain mms22, active compounds read low 0.982 | locus YLR342W, strain FKS1, active compounds read low 0.99 | locus YLR357W, strain rsc2, active compounds read low 0.949 | locus YLR370C, strain arc18, active compounds read low 0.977 | locus YLR384C, strain iki3, active compounds read low 0.991 | locus YML120C, strain ndi1, active compounds read low 1 | locus YMR058W, strain fet3, active compounds read low 0.985 | locus YMR125W, strain sto1, active compounds read low 0.99 | locus YMR129W, active compounds read low 0.989 | locus YMR205C, strain PFK2, active compounds read low 1 | locus YMR231W, strain pep5, active compounds read low 0.976 | locus YNL071W, strain lat1, active compounds read low 1 | locus YNL183C, strain NPR1, active compounds read low 0.956 | locus YNL209W, strain ssb2, active compounds read low 1.01 | locus YNL248C, strain rpa49, active compounds read low 0.956 | locus YNL322C, strain KRE1 (second series), active compounds read low 0.995 | locus YNR049C, strain mso1, active compounds read low 0.987 | locus YOR001W, strain rrp6, active compounds read low 0.947 | locus YOR070C, strain gyp1, active compounds read low 0.99 | locus YOR080W, strain dia2, active compounds read low 0.974 | locus YOR083W, strain WHI5, active compounds read low 1.01 | locus YOR106W, strain vam3, active compounds read low 1.02 | locus YOR231W, strain MKK1, active compounds read low 0.978 | locus YOR265W, strain rbl2, active compounds read low 0.981 | locus YOR270C, strain vph1, active compounds read low 0.958 | locus YOR290C, strain snf2, active compounds read low 1.03 | locus YPL051W, strain arl3, active compounds read low 0.954 | locus YPL078C, strain atp4, active compounds read low 1.01 | locus YPL106C, strain sse1, active compounds read low 0.982 | locus YPL240C, strain hsp82, active compounds read low 0.989 | locus YPL256C, strain CLN2, active compounds read low 0.967
